The results in this text go back to PubChem BioAssay AID687014 (The Scripps Research Institute Molecular Screening Center, 2013).

About 6,800 (1.8%) of roughly 370,000 compounds were called active. This excerpt belongs to a sample that is enriched for actives. A number with no mark means an inactive call.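 Rule for the calls: active = activation above a cutoff set at the mean of all screened compounds plus 3 SD (cut at about 10% in these data); inactive = the rest.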

This test has as its system Nuclear hormone receptor DAF-12 (Heterodera glycines), GAL4 fusion. In words: H. glycines DAF-12 receptor agonists, primary screen, cell-based, luminescence, HEK293, GAL4 fusion, UAS-luciferase (AID 687014).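 Note: 0% = DMSO wells and 100% = sodium butyrate wells.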 The conditions noted are these: HEK293 GAL4-hgDAF12 UAS-luciferase reporter, agonist luminescence; at 6.8 µM; active compounds read high; normalized to butyrate control. (In general: A reporter such as luciferase makes a cellular process visible.)
Regarding `COC(=O)C[C@@H]1CC[C@H]2[C@@H](COc3ccc(NS(=O)(=O)CC(F)(F)F)cc3C(=O)N2C)O1`, the activation was -0.04%.
`Cc1cc(NCCc2c[nH]c3ccccc23)ccc1Oc1cccnc1`: the activation was -6.96%.
Consider `C[C@H](O)[C@@H]1C(=O)N2CCc3c([nH]c4c(-c5ccc6c(c5)OCO6)cccc34)[C@@H]2C[C@@H]1N(C)C(=O)c1ccco1`, for which the activation is 2.82%.
In the case of `COc1ccc2c(c1)CN1CN(CCc3ccccc3)S(=O)(=O)CC21` (stereo unspecified), the activation was 0.93%.
The value for `C=CCN1[C@@H](Cc2ccccc2)COc2cccc(N3CCSCC3)c2S1(=O)=O` was 3.43%.
The value for `O=c1c(-c2ccccc2)coc2cc(O)ccc12` was 11.4% (active); that for `CC1=C(C(=O)N2CCOCC2)CC(CC(=O)NCCCN(C)C)C(=O)N1Cc1ccc(C(C)(C)C)cc1` (stereo unspecified) was 1.86%.
Consider `O=C(NC1CCCC1)C1CSCCS(=O)(=O)N1Cc1ccccc1` (stereo unspecified), for which the activation is 2.17%.
In the case of `Cc1cccc(OCC(=O)NC2CC(C)(C)NC(C)(C)C2)c1`, the activation is 0.72%.
Consider `COC(=O)C[C@H]1CC[C@H]2[C@H](COc3ccc(NC(=O)C4CC4)cc3C(=O)N2C)O1`, for which the activation was 1.59%.
Consider `CC1CCN(C(=O)COC(=O)c2cc(=O)[nH]c3ccccc23)CC1`, for which the activation is 12.3% (active).
The value for `O=C(CSC(=S)N1CCOCC1)c1ccccc1` was 10.7% (active); that for `Cc1ccccc1CN1CCCCC(NC(=O)c2cccc(C#N)c2)C1=O` (stereo unspecified) was -2.73%.
As to `CCn1c(=O)n2n(c1=O)[C@@]1(C=C3CCCC[C@H]32)N=C(NC(=O)c2ccccc2)N(Cc2ccccc2)[C@H]1Cc1ccccc1`, the activation is -2.77%.
To `COC(=O)C(NC(C)=O)(Nc1nc2c(s1)CCCC2)C(F)(F)F` (stereo unspecified) belongs -0.75%; to `CCOC(=O)N1CCN(C(=O)C[C@H]2C[C@@]3(C(=O)OC)C(=C[C@H](C4CCCC4)O[C@@H]3C)N(Cc3ccccc3)C2=O)CC1`, -1.3%.
In the case of `Cc1ccc(-n2c(SCC(=O)Nc3cccc4ccccc34)nnc2-c2ccco2)cc1`, the activation was -1.7%.
Take `O=C(NN=Cc1ccc2c(c1)CCC2)c1ccccc1O`: the activation was 14.7% (active).
As to `O=C(NNC(=S)NC1CCCCC1)c1ccccc1Cl`, the activation was -1.15%.
For the compound `O=C(COCc1cc(-c2ccc3c(c2)OCO3)on1)N1CCN(c2cccc(Cl)c2)CC1`, the activation was 1.17%.
Consider `O=C(CSc1cccc[n+]1[O-])NCCCc1ccccc1`, for which the activation is 1.17%.
Consider `CCOc1ccc(/C=N\NC(=O)c2c(C)nc3cc(C)ccn23)cc1`, for which the activation was -0.25%.
For `COc1ccc(CCC(=O)OCC(=O)Nc2ccc(C)c(S(=O)(=O)N(C)C)c2)cc1`, the activation was -1.79%.
Turning to `Cc1ccc2nc(-c3ccc(NC(=O)CN(C)S(=O)(=O)c4ccccc4)cc3)sc2c1`, the activation was 11.4% (active).
In the case of `COc1ccc(C(=O)COC(=O)C(O)c2ccccc2)c(OC)c1` (stereo unspecified), the activation is 10.7% (active).
To `CCOC(=O)/C=C/c1ccccc1O` belongs 2.77%.
